tim23-1 inh = growth inhibitors of tim23-1 mutant yeast; S. cerevisiae tim23-1 growth, BacTiter-Glo luminescence, 24 h; inhibition, % at 20 µM; actives 1.3% (n = 330,000);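 active = growth inhibition of the mutant yeast at or above 50%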;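 also: temperature-sensitive mutant grown at 25 °C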
tim10-1 inh = growth inhibitors of tim10-1 mutant yeast; S. cerevisiae tim10-1 ts strain growth, BacTiter-Glo, 24 h; inhibition, % at 20 µM; actives 2.2% (n = 330,000); AID 463190;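 active = inhibition of at least 40%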;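 also: mutant grown at 25 °C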
PfHsp90 yeast 2 = growth inhibition of yeast expressing Plasmodium Hsp90; S. cerevisiae expressing PfHsp90, BacTiter-Glo ATP, 48 h; yeast lacking PDR1 and PDR3 efflux regulators; inhibition, % at 9.4 µM; actives 0.32% (n = 310,000); AID 504621;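 active = every replicate shows inhibition above about 80%, whatever the replicate mean, limit read from the data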
NALP1 yeast inh = NALP1 inhibition; S. cerevisiae NALP1/ASC/caspase-1 growth, X-gal OD620, 72 h; inhibition, % at 10 µM; actives 0.61% (n = 280,000); AID 2071; in the data active = inhibition mostly above about 24%, no sharp cut-off; inactive = mostly below about 32%
NALP3 yeast inh = blocks the NALP3 inflammasome reconstituted in yeast; Yeast reconstituted NLRP3/ASC/caspase-1, beta-gal luminescence, 24 h; inhibition, % at 10 µM; actives 0.39% (n = 330,000);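 active = inhibition of 50% or more; inactive = inhibition below 50%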
TIM10 inh = TIM10 yeast growth inhibition. inhibition, % at 10 µM. actives 1.4% (n = 330,000). S. cerevisiae TIM10 strain growth, BacTiter-Glo luminescence, 24 h. AID 463195;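 active = inhibition of 40% or more at the single tested concentration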;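 also: wild-type TIM10 isogenic control strain grown at permissive 25 °C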
NALP3 confirm = NALP3 inhibition confirmation in yeast | inhibition, % at 10 µM | shares compounds with NALP3 yeast inh | yeast expressing human NALP3, luminescence | actives 81% (n = 1,300) | AID 435006; in the data active = inhibition above about 48%
Casp1 ASC ctr = active in yeast caspase-1-ASC counter-screen for NALP3 inhibitors | shares compounds with NALP3 yeast inh | yeast expressing Caspase-1-ASC, luminescence counter screen | inhibition, % at 10 µM | actives 66% (n = 1,000)
NALP3 retest = confirmation retest of NALP3 inhibitors in yeast. shares compounds with NALP3 yeast inh. yeast expressing human NALP3, luminescence read-out. inhibition, % at 10 µM. actives 53% (n = 1,000). AID 488794
tim10-1 confirm = confirmation of tim10-1 mutant yeast growth inhibitors | actives 56% (n = 7,400) | S. cerevisiae tim10-1 ts strain growth, BacTiter-Glo, 24 h | AID 463213 | shares compounds with tim10-1 inh | inhibition, % at 20 µM;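 active = inhibition of yeast growth at or above a set limit in either of two repeat tests at 20 µM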;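 also: tim10-1 mutant grown at permissive 25 °C to find synthetic lethal compounds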
TIM10 conf = TIM10 yeast growth inhibition, confirmed | shares compounds with TIM10 inh | S. cerevisiae tim10 strain growth, BacTiter-Glo luminescence, 24 h | inhibition, % at 10 µM | actives 63% (n = 4,600) | AID 463215;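 active = inhibition of yeast growth at or above a set limit in either of two replicates at 10 µM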; also: this counterscreen used the strain with wild-type TIM10
tim23-1 conf = tim23-1 yeast growth inhibition, confirmed. shares compounds with tim23-1 inh. S. cerevisiae tim23-1 growth, BacTiter-Glo luminescence, 24 h. inhibition, % at 20 µM. actives 83% (n = 4,400);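 active = inhibition above about 39% in either of two replicate wells at 20 µM, limit read from the data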;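 also: temperature-sensitive tim23-1 mutant grown at 25 °C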
Hits are given with their value; n = inactive; x = not tested or not shown; + = active, no number. Most compounds without a hit are left out; they make up all but 4.1% or so of the library. Rule as the data show it, unless noted: active = inhibition above about 50%; inactive = the rest.

SMILES | tim23-1 inh | tim10-1 inh | PfHsp90 yeast 2 | NALP1 yeast inh | NALP3 yeast inh | TIM10 inh | NALP3 confirm | Casp1 ASC ctr | NALP3 retest | tim10-1 confirm | tim23-1 conf | others
CSCc1c(C(=O)OCC(=O)c2ccc[nH]2)oc2ccccc12 | 59 | 51 | x | x | 51 | 67 | 68 | 55 | n | n | 74 | TIM10 conf=63
O=C(COC(=O)COc1ccccc1F)Nc1ccc2c(c1)OCO2 | n | n | n | x | n | n | x | x | x | x | x
Oc1c(I)cc(Cl)c2cccnc12 | 70 | 67 | 111 | 70 | 59 | 56 | 68 | 72 | 79 | 56 | 73 | TIM10 conf=70
COc1ccc(Nc2cc(C)c3ccc(O)cc3n2)cc1 | 51 | n | n | + | 76 | n | 91 | x | x | x | n
CCOC(=O)N1CCN(C(=S)NC(=O)c2c(-c3c(Cl)cccc3Cl)noc2C)CC1 | n | n | n | n | n | n | x | x | x | x | x | TIM10 conf=n
CCOC(=O)C1=C(C)NC(=S)N(C(C)=O)C1c1ccc(OC)c(OC)c1 (stereo not drawn) | n | n | n | n | n | n | x | x | x | x | x
Cc1cc(Nc2ccccc2)nc2cc(O)ccc12 | 65 | n | n | 52 | 70 | n | 82 | 91 | 60 | x | n
O=C(O)CN1CCN(Cc2ccc(F)cc2)C1=O | n | n | n | n | n | n | x | x | x | x | x
O=C(Nc1ccc(Nc2ccccc2)cc1)c1ccccc1F | 64 | n | n | n | 52 | n | 68 | 58 | 64 | x | 61
CCc1ccc(/C=C2/SC(=S)N(CCC(=O)Nc3cccnc3)C2=O)cc1 | n | n | n | n | n | n | x | x | x | x | x
Cc1cc(NC(=O)CSc2ccnc(=O)[nH]2)no1 | n | n | x | x | n | n | x | x | x | x | x
CCNC(=O)NC(=O)CSc1ccc(S(=O)(=O)N2CCCCC2)cn1 | n | n | n | x | n | n | x | x | x | x | x
COc1ccc(/C=C/C(=O)c2ccc(Cl)s2)cc1O | 69 | 53 | n | n | 54 | 68 | 70 | n | n | 54 | 81 | TIM10 conf=44
CC(Oc1ccc(Br)cc1)C(=O)Nc1nc(-c2ccccn2)cs1 (stereo not drawn) | 70 | 45 | x | n | 51 | n | 77 | 89 | 81 | n | 50
CNC(=S)N/N=C/c1cc(Br)cc(Br)c1O | 58 | n | n | 54 | 64 | n | n | x | x | x | 54
COC(=O)C(C)Oc1ccc(-c2nccc(-c3cccs3)n2)cc1 (stereo not drawn) | n | n | x | n | n | n | x | x | x | x | x
O=C(Nc1ccc(Nc2ccccc2)cc1)c1ccc(Br)o1 | 52 | 41 | n | n | 66 | n | 76 | 76 | 74 | 33 | 80
Cc1ccc(C(=O)Nc2scc(-c3ccccc3)c2C(=O)O)cc1 | 86 | 85 | n | x | 79 | 82 | 78 | 86 | 82 | 83 | 87 | TIM10 conf=91
O=[N+]([O-])c1ccc(NC(=S)NCCc2ccc(Cl)cc2)cc1 | 65 | 65 | 108 | n | 69 | 72 | 68 | 93 | 94 | 73 | 68 | TIM10 conf=85
COc1ccc(S(=O)(=O)N(C)CC(=O)NCCN2CCOCC2)cc1C | n | n | n | n | n | n | x | x | x | x | x
Cc1ccc2nc(N/N=C\c3ccc([N+](=O)[O-])o3)nc(-c3ccccc3)c2c1 | 67 | n | n | n | 57 | n | n | n | n | x | n
C/C(=N\NC(=O)c1ccc(Cl)cc1)c1ccccn1 | 50 | n | n | 36 | 72 | n | 85 | 94 | 83 | x | 45

Bioassay records deposited in PubChem by several laboratories.
